PubChem BioAssay AID1159580 (chemical genetic matrix, 2015)
Values joined by “and” are separate entries in the source; they are usually repeats but may differ in a detail not shown here. Identical values can stand only once. In all, about 5,500 compounds went through this assay and about 2,000 (36%) were called active. About 18% were inconclusive and are not listed. No stated cut-off is given here; in the data, active means normalized growth mostly below about 0.91 (no sharp cut-off); inconclusive means no clear call, values can overlap the other calls; inactive means mostly above about 0.92. This is one part of the list.

Assay: chemical genetic growth profiling, strain panel (AID 1159580);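 further: tested at 20 µM; growth read once vehicle control cultures reached saturation at 30 °C; 1 = growth at the plate median or of vehicle wells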
Settings: S. cerevisiae deletion strains, growth OD

Measured: normalized growth

Cc1ccc2c(c1)CC[C@H]1CC(=O)CC[C@]21C
inactive: locus YAL013W, strain DEP1, stronger effect = lower value 1.01 | locus YAL021C, strain ccr4, stronger effect = lower value 0.991 | locus YAL026C, strain drs2, stronger effect = lower value 1.01 | locus YAL030W, strain snc1, stronger effect = lower value 1.01 | locus YBL061C, strain skt5, stronger effect = lower value 1 | locus YBR009C, strain hhf1, stronger effect = lower value 1 | locus YBR021W, strain FUR4, stronger effect = lower value 0.971 | locus YBR023C, strain chs3, stronger effect = lower value 0.998 | locus YBR171W, strain sec66, stronger effect = lower value 0.992 | locus YBR229C, strain ROT2, stronger effect = lower value 0.997 | locus YBR231C, strain swc5, stronger effect = lower value 1.01 | locus YBR279W, strain paf1, stronger effect = lower value 1.01 | locus YCL011C, strain gbp2, stronger effect = lower value 0.995 | locus YCL016C, strain dcc1, stronger effect = lower value 1.01 | locus YCL029C, strain bik1, stronger effect = lower value 0.991 | locus YCL069W, strain vba3, stronger effect = lower value 0.995 | locus YCR088W, strain abp1, stronger effect = lower value 0.998 | locus YDL005C, strain med2, stronger effect = lower value 1.01 | locus YDL035C, strain GPR1, stronger effect = lower value 0.973 | locus YDL040C, strain nat1, stronger effect = lower value 1 | locus YDL074C, strain BRE1, stronger effect = lower value 0.971 | locus YDL101C, strain DUN1, stronger effect = lower value 1.01 | locus YDL134C, strain PPH21, stronger effect = lower value 1 | locus YDL185W, strain tfp1, stronger effect = lower value 0.983 | locus YDL192W, strain arf1, stronger effect = lower value 0.974 | locus YDR001C, strain nth1, stronger effect = lower value 0.998 | locus YDR069C, strain doa4, stronger effect = lower value 1.01 | locus YDR101C, strain arx1, stronger effect = lower value 0.97 | locus YDR137W, strain rgp1, stronger effect = lower value 0.956 | locus YDR150W, strain NUM1, stronger effect = lower value 1 | locus YDR159W, strain sac3, stronger effect = lower value 1.01 | locus YDR162C, strain NBP2, stronger effect = lower value 0.974 | locus YDR195W, strain ref2 1.05 | locus YDR297W, strain sur2, stronger effect = lower value 0.991 | locus YDR318W, strain mcm21, stronger effect = lower value 0.972 | locus YDR334W, strain swr1, stronger effect = lower value 1.01 | locus YDR335W, strain msn5, stronger effect = lower value 1 | locus YDR388W, stronger effect = lower value 0.979 | locus YDR392W, strain spt3, stronger effect = lower value 0.983 | locus YDR502C, strain sam2, stronger effect = lower value 0.968 | locus YEL003W, strain gim4, stronger effect = lower value 0.991 | locus YEL037C, strain rad23, stronger effect = lower value 1.01 | locus YEL061C, strain CIN8 (second series), stronger effect = lower value 0.993 | locus YEL061C, strain CIN8, stronger effect = lower value 1 | locus YER015W, strain faa2, stronger effect = lower value 1.01 | locus YER016W, strain bim1, stronger effect = lower value 1 | locus YER110C, stronger effect = lower value 0.966 | locus YER111C, strain swi4, stronger effect = lower value 0.991 | locus YER155C, strain BEM2 (second series), stronger effect = lower value 0.978 | locus YER155C, strain BEM2, stronger effect = lower value 0.997 | locus YER167W, strain BCK2, stronger effect = lower value 0.991 | locus YFR010W, strain ubp6, stronger effect = lower value 1.01 | locus YGL078C, strain dbp3, stronger effect = lower value 0.989 | locus YGL086W, strain mad1, stronger effect = lower value 0.981 | locus YGL167C, strain pmr1, stronger effect = lower value 0.998 | locus YGL173C, strain kem1, stronger effect = lower value 0.982 | locus YGL227W, strain vid30, stronger effect = lower value 1 | locus YGL240W, strain doc1, stronger effect = lower value 0.987 | locus YGL248W, strain PDE1, stronger effect = lower value 0.993 | locus YGL253W, strain hxk2, stronger effect = lower value 1 | locus YGR078C, strain PAC10, stronger effect = lower value 0.982 | locus YGR135W, strain pre9, stronger effect = lower value 0.959 | locus YGR229C, strain SMI1, stronger effect = lower value 1.01 | locus YGR252W, strain gcn5, stronger effect = lower value 0.881 | locus YHR013C, strain ard1, stronger effect = lower value 1.02 | locus YHR027C, strain rpn1, stronger effect = lower value 1.01 | locus YHR030C, strain SLT2, stronger effect = lower value 0.996 and 0.98 | locus YHR079C, strain IRE1 (second series), stronger effect = lower value 0.969 | locus YHR079C, strain IRE1, stronger effect = lower value 0.973 | locus YHR094C, strain hxt1, stronger effect = lower value 0.995 | locus YHR129C, strain ARP1, stronger effect = lower value 0.996 | locus YHR142W, strain chs7, stronger effect = lower value 0.985 | locus YHR200W, strain rpn10, stronger effect = lower value 0.979 | locus YIL066C, strain RNR3, stronger effect = lower value 0.993 | locus YIL073C, strain SPO22, stronger effect = lower value 0.965 | locus YIL125W, strain kgd1, stronger effect = lower value 0.999 | locus YIR030C, strain dcg1, stronger effect = lower value 0.974 | locus YJL092W, strain hpr5, stronger effect = lower value 1 | locus YJL095W, strain BCK1 (second series), stronger effect = lower value 1.01 | locus YJL095W, strain BCK1, stronger effect = lower value 0.967 and 0.983 | locus YJL115W, strain asf1, stronger effect = lower value 1.01 | locus YJL129C, strain trk1, stronger effect = lower value 1 | locus YJL134W, strain LCB3, stronger effect = lower value 0.997 | locus YJL154C, strain vps35, stronger effect = lower value 0.993 | locus YJL164C, strain tpk1, stronger effect = lower value 0.992 | locus YJL166W, strain qcr8, stronger effect = lower value 0.995 | locus YJL168C, strain set2, stronger effect = lower value 0.971 | locus YJL187C, strain SWE1 (second series), stronger effect = lower value 1.01 | locus YJR043C, strain POL32, stronger effect = lower value 0.967 | locus YJR066W, strain TOR1, stronger effect = lower value 0.897 | locus YJR075W, strain HOC1, stronger effect = lower value 1
